PubChem BioAssay
Results filed as inconclusive are left out. Activity calls are given as the source filed them.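 How the source made its calls, unless noted: active means normalized viability below 100% at a tested concentration; inactive means the rest.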

Legend:
[1] = viability loss in pontine glioma line – cell-based, SU-DIPG-XVII, MIPE5.0, CellTiter-Glo, qHTS, dose response (AID 1347060; cut-off not given, nearly all actives have AC50 up to about 26 µM;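 on AC50: cells exposed to compound for 48 hours before viability readout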); details: CellTiter-Glo ATP luminescence
[2] = viability loss in pontine glioma line – cell-based, JHH-DIPG-1, MIPE4.0, CellTiter-Glo, qHTS, dose response (AID 1347062; cut-off not given, nearly all actives have AC50 up to about 27 µM;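 on AC50: cells exposed to compound for two days before readout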); details: JHH-DIPG-1 viability, CellTiter-Glo ATP luminescence
[3] = viability loss in pontine glioma line – cell-based, SU-DIPG-XIII, MIPE5.0, CellTiter-Glo, qHTS, dose response (AID 1347064; cut-off not given, nearly all actives have AC50 up to about 23 µM;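 on AC50: cells exposed to compound for 48 hours before the viability read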); details: CellTiter-Glo ATP luminescence
[4] = viability loss in pontine glioma line – cell-based, SU-DIPG-XXV, MIPE5.0, CellTiter-Glo, qHTS, dose response (AID 1347065; cut-off not given, nearly all actives have AC50 up to about 26 µM;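 further: cells exposed to compound for 48 hours before ATP readout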); details: CellTiter-Glo ATP luminescence
[5] = growth inhibition of DIPG cells – cell-based, MIPE4.0 library, CellTiter-Glo luminescence, qHTS (AID 1347066; cut-off not given, nearly all actives have AC50 up to about 30 µM;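 further: cells exposed to compound for 48 hours before readout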); details: SU-DIPG-VI viability, CellTiter-Glo ATP luminescence
[6] = JHH-DIPG-1 glioma cell viability, MIPE5.0 library, CellTiter-Glo luminescence, qHTS (AID 1347067; cut-off not given, nearly all actives have AC50 up to about 26 µM;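 further: cells exposed to compound for 48 hours before readout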); details: JHH-DIPG-1 glioma viability, CellTiter-Glo ATP luminescence
[7] = growth inhibition of DIPG cells – cell-based, MIPE5.0 library, qHTS (AID 1347068; cut-off not given, nearly all actives have IC50 up to about 30 µM;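 on IC50: cells exposed to compound for 48 hours before viability readout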); details: SU-DIPG-XXV viability
[8] = compounds altering HSF1 focus formation in cells – imaging, Selleck Cancer Library (AID 1347162; in the data active means plate-normalised HSF1 focus index below about 0.46); details: human cells, HSF1 nuclear foci imaging, at 10 µM; SSMD: measured here: HSF1 foci SSMD mean; cell count: measured here: cell number; plate-normalised HSF1 focus index: stronger effect = lower value
[9] = drug combination growth inhibition, ovarian cancer – cell-based, oncology-focused library, rucaparib conditional, profiling panel (AID 1508598); details: patient-derived ovarian cancer cells, CellTiter-Glo viability, 144 h, stronger effect = lower value

COc1cc2c(cc1OC)CC(=O)N(CCCN(C)C[C@H]1Cc3cc(OC)c(OC)cc31)CC2
inactive: outcome [1] | outcome [2] | outcome [3] | outcome [4] | outcome [5] | outcome [6] | outcome [7]

CN(C)c1ccccc1CN1CCCN(Cc2ccccc2N(C)C)C1c1ccncc1
inactive: outcome [4] | outcome [5] | outcome [7] | plate-normalised HSF1 focus index [8] 1.07
active: AC50 [1] 26.3 µM | AC50 [2] 20.9 µM
6990: cell count [8]
1.08: SSMD [8]

O=C(O)CCNc1cc(N2CCc3ccccc3CC2)nc(-c2ccccn2)n1
inactive: outcome [1] | outcome [2] | outcome [3] | outcome [4] | outcome [5] | outcome [6] | outcome [7]

Cc1ccc(C(=O)N(CCCN)[C@@H](c2nc3cc(Cl)ccc3c(=O)n2Cc2ccccc2)C(C)C)cc1
inactive: plate-normalised HSF1 focus index [8] 0.497 | viability ([9]; at 0.000305 µM, OCI-C5x cells, with rucaparib 10 µM, 100% = cells with rucaparib alone) 104% | viability ([9]; at 0.000305 µM, OCI-C5x cells, without rucaparib) 109% | viability ([9]; at 0.000305 µM, OCI-P5x cells, without rucaparib) 101% | viability ([9]; at 0.00122 µM, OCI-C5x cells, without rucaparib) 116%
3920: cell count [8]
-9.79: SSMD [8]
active: AC50 [1] 0.0166 µM | AC50 [2] 13.2 µM | AC50 [3] 5.9 µM | AC50 [4] 0.00934 µM | AC50 [6] 9.34 µM | IC50 [7] 16.6 nM | viability ([9]; at 0.000305 µM, OCI-P5x cells, with rucaparib 20 µM, 100% = cells with rucaparib alone) 95.5% | viability ([9]; at 0.00122 µM, OCI-C5x cells, with rucaparib 10 µM, 100% = cells with rucaparib alone) 90.5% | viability ([9]; at 0.00122 µM, OCI-P5x cells, with rucaparib 20 µM, 100% = cells with rucaparib alone) 78.5% | viability ([9]; at 0.00122 µM, OCI-P5x cells, without rucaparib) 81.4% | viability ([9]; at 0.00488 µM, OCI-C5x cells, with rucaparib 10 µM, 100% = cells with rucaparib alone) 44.7% | viability ([9]; at 0.00488 µM, OCI-C5x cells, without rucaparib) 76.6% | viability ([9]; at 0.00488 µM, OCI-P5x cells, with rucaparib 20 µM, 100% = cells with rucaparib alone) 68.7% | viability ([9]; at 0.00488 µM, OCI-P5x cells, without rucaparib) 66.4% | viability ([9]; at 0.0195 µM, OCI-C5x cells, with rucaparib 10 µM, 100% = cells with rucaparib alone) 43.1% | viability ([9]; at 0.0195 µM, OCI-C5x cells, without rucaparib) 55.9% | viability ([9]; at 0.0195 µM, OCI-P5x cells, with rucaparib 20 µM, 100% = cells with rucaparib alone) 51.4% | viability ([9]; at 0.0195 µM, OCI-P5x cells, without rucaparib) 21.1% | viability ([9]; at 0.0781 µM, OCI-C5x cells, with rucaparib 10 µM, 100% = cells with rucaparib alone) 47.4% | viability ([9]; at 0.0781 µM, OCI-C5x cells, without rucaparib) 65.7% | viability ([9]; at 0.0781 µM, OCI-P5x cells, with rucaparib 20 µM, 100% = cells with rucaparib alone) 55.4% | viability ([9]; at 0.0781 µM, OCI-P5x cells, without rucaparib) 24.5% | viability ([9]; at 0.313 µM, OCI-C5x cells, with rucaparib 10 µM, 100% = cells with rucaparib alone) 56.5% | viability ([9]; at 0.313 µM, OCI-C5x cells, without rucaparib) 65.1% | viability ([9]; at 0.313 µM, OCI-P5x cells, with rucaparib 20 µM, 100% = cells with rucaparib alone) 54.8% | viability ([9]; at 0.313 µM, OCI-P5x cells, without rucaparib) 22.4% | viability ([9]; at 1.25 µM, OCI-C5x cells, with rucaparib 10 µM, 100% = cells with rucaparib alone) 50.7% | viability ([9]; at 1.25 µM, OCI-C5x cells, without rucaparib) 61.5% | viability ([9]; at 1.25 µM, OCI-P5x cells, with rucaparib 20 µM, 100% = cells with rucaparib alone) 56.9% | viability ([9]; at 1.25 µM, OCI-P5x cells, without rucaparib) 24.3% | viability ([9]; at 5 µM, OCI-C5x cells, with rucaparib 10 µM, 100% = cells with rucaparib alone) 6.32% | viability ([9]; at 5 µM, OCI-C5x cells, without rucaparib) 47.8% | viability ([9]; at 5 µM, OCI-P5x cells, with rucaparib 20 µM, 100% = cells with rucaparib alone) 26.6% | viability ([9]; at 5 µM, OCI-P5x cells, without rucaparib) 17.1%

CCC(C)SSc1ncc[nH]1 (stereo not drawn)
active: AC50 [1] 14.8 µM | AC50 [2] 23.5 µM | AC50 [4] 11.8 µM | AC50 [5] 26.4 µM

COc1cc(N2CCC(N3CCN(C)CC3)CC2)ccc1Nc1ncnc(Nc2ccccc2S(=O)(=O)C(C)C)n1
inactive: outcome [7]
active: AC50 [1] 6.61 µM | AC50 [2] 14.8 µM | AC50 [3] 5.25 µM | AC50 [4] 3.72 µM | AC50 [6] 16.6 µM
